The source of these data is ChEMBL document CHEMBL1201862, “PubChem BioAssay data set” (2004).

The whole screen tested about 400,000 compounds, of which about 2,100 (0.53%) were called active. Roughly 14% stayed inconclusive and do not appear here. This is one part of a sample in which actives are shown more often than they occur. No rule for the calls is given here.

For the test, the target named is Ataxin-2 (Homo sapiens) (UniProt Q99700). The experiment in a line: qHTS for Inhibitors of ATXN expression. The class given is functional. In general terms: In qHTS, concentration-response curves come from the screen itself.
Chain of Ataxin-2 (Homo sapiens) (Q99700 whole entry): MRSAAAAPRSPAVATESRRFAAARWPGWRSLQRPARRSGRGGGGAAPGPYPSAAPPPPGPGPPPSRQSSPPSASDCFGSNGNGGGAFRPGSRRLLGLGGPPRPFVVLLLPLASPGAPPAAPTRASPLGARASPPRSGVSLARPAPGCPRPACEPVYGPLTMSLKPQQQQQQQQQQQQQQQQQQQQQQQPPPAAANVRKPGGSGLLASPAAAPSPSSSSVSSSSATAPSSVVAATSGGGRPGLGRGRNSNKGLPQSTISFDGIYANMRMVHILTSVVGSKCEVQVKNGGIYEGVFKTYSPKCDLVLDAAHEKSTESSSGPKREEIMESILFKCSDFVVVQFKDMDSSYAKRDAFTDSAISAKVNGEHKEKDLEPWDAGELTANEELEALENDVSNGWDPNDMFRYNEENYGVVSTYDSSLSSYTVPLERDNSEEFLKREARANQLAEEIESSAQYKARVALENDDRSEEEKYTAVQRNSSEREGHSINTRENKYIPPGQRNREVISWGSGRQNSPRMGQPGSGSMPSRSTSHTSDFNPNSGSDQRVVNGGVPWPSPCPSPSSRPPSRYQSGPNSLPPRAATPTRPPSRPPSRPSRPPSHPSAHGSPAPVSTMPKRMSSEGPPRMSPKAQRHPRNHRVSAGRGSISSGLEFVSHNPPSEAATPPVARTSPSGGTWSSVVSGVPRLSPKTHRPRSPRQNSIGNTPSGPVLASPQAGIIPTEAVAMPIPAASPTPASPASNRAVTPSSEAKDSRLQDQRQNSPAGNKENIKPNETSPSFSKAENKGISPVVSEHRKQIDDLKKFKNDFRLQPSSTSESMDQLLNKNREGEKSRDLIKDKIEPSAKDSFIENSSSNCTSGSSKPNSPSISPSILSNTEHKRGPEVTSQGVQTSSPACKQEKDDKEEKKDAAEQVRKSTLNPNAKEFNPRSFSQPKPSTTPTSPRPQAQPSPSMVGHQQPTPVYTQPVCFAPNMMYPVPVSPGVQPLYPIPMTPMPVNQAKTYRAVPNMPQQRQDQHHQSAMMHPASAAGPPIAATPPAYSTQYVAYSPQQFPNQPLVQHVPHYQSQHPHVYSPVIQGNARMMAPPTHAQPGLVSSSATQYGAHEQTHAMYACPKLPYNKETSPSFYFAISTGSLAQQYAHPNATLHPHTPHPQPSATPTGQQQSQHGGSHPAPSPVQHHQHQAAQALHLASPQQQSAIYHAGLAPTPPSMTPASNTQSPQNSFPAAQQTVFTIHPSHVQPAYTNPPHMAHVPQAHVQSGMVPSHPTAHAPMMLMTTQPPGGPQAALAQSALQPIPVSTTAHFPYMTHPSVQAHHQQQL
In the case of `c1cc2c3c(cccc3c1)C(N1CCOCC1)=N2`, the Potency entry is “inactive”.
As to `N=c1c(C(=O)NCCc2ccccc2)cc2c(=O)n3ccccc3nc2n1CC1CCCO1` (stereo unspecified), the Potency entry is “inactive”.
The same measure for `Cc1occc1-c1nnc(SCC(=O)NC2CCCCC2)o1`: “inactive”; for `CN(C)/C=C1\Oc2ccc3ccccc3c2C1=O`: “inactive”.
`O=C(Cc1ccccc1)Nc1cc([N+](=O)[O-])ccc1N1CCOCC1`: the Potency entry is “inactive”.
Turning to `Cc1cccc(-c2nnc(SCc3cc(=O)c4c(C)cc(C)cc4[nH]3)[nH]2)c1`, the Potency was 39.8 µM (active).
The same measure for `O=C(CC1C(=O)NCCN1C(=O)Nc1ccccc1)Nc1ccc(F)cc1` (stereo unspecified): “inactive”.
The same measure for `COc1ccc(NC(=O)CSc2nnc3n2CCCCC3)cc1`: “inactive”; for `CC(=O)Nc1nn(CC(C)C)c2nc3ccc(C)cc3cc12`: “inactive”; for `CNc1ccc(Br)cc(C(=O)/C=C/c2cccc(OC)c2)c1=O`: 28.2 µM (active).
Take `Cc1cccn2c(=O)c3cc(C#N)c(=O)n(CCCN4CCOCC4)c3nc12`: the Potency entry is “inactive”.
Take `O=C1C=C(Nc2cccnc2)c2ccccc2C1=O`: the Potency was 39.8 µM (active).
As for `CC(C)Oc1ccc(C(=O)/C=C2/C(=O)Nc3ccccc32)cc1`, the Potency is 39.8 µM (active).
As to `N#Cc1c(N)n(-c2ccccc2)c(=O)c2cc([N+](=O)[O-])ccc12`, the Potency result was “inactive”.
Regarding `Cc1cc(Cl)cc(C)c1OCC(=O)NC1CCCCCC1`, the Potency result is “inactive”.
Turning to `Cc1c(Cc2ccccc2)sc(/N=C/c2c(O)ccc3ccccc23)c1C(N)=O`, the Potency result is “inactive”.
The same measure for `OCCN(CCO)c1ccc(C(c2ccccc2Cl)c2ccc(N(CCO)CCO)cc2Cl)c(Cl)c1`: 39.8 µM (active); for `CC(=O)Oc1ccc2c(c1)O/C(=C\c1ccncc1)C2=O`: “inactive”.
For `Cc1cc(NN)nc(NS(=O)(=O)c2ccc(Cl)cc2)n1` the value was “inactive”; for `CCN(C(=O)COC(=O)CCS(=O)(=O)c1ccccc1)c1c(N)n(Cc2ccccc2)c(=O)[nH]c1=O`, “inactive”.
Consider `O=C(NC(c1ccccc1)c1ccsc1)C1CCN(CCOc2ccc(Cl)cc2Cl)CC1` (stereo unspecified), for which the Potency is 39.8 µM (active).
For `Cc1cc(NCCCCO)n2c(nc3ccccc32)c1C#N` the value was “inactive”; for `CCN(CC)c1c([N+](=O)[O-])c(=O)n(CC)c2ccccc12`, “inactive”.
For `O=S(=O)(CCSc1nc2ccccc2o1)c1nc2ccccc2s1` the value was 15.8 µM (active); for `CN(C)c1ccc(C(C[N+](=O)[O-])c2c(N)n(C)c(=O)n(C)c2=O)c(F)c1C#N` (stereo unspecified), 25.1 µM (active); for `Cc1cccc(NC(=O)CSc2nc3ccc(NC(=O)c4ccccc4)cc3s2)c1`, 39.8 µM (active).
For `Nc1nnnn1/N=C/c1cc(Cl)cc(Cl)c1O` the value was “inactive”; for `CCCCCCNC(=O)O[C@H]1CN(C(=O)OC(C)C)N(C(=O)OC(C)C)[C@@H]2CN(S(=O)(=O)c3ccc(C)cc3)C[C@]12O`, 22.4 µM (active); for `NSc1nc(N)c2nc(-c3ccccc3)c(-c3ccccc3)nc2n1`, “inactive”.
For `CC(c1ccon1)N(C)C(=O)c1cnn(-c2ncc3c(n2)-c2ccccc2CC3)c1C1CC1` (stereo unspecified), the Potency entry is “inactive”.
For `COC(=O)Cc1cc(=O)oc2c(C)c(O)ccc12` the value was “inactive”; for `CCN(CC)c1ccc2cc(C=O)c(=O)oc2c1`, “inactive”.
The same measure for `CCOC(=O)c1c(CSc2ccc(CC)cc2)oc2ccc(O)c(CN(C)C)c12`: 22.4 µM (active); for `CCOc1ccc2nc(NCCCNS(=O)(=O)c3ccccc3)c(C#N)cc2c1`: “inactive”.
For `C=CCC[C@@H](Cc1ccc(F)cc1)C(=O)OC[C@@H](Cc1c[nH]c2ccccc12)NC(=O)[C@H](CC=C)CC(=O)N(CCO)Cc1ccccc1` the value was 22.4 µM (active); for `COc1ccc(CCNC(=O)CCCn2c(=O)c3ccccc3n(CC(=O)Nc3ccc(C)cc3Cl)c2=O)cc1OC`, 20 µM (active).
For the molecule `Cc1ccc(Cn2c(C(CO)Nc3nc(-c4ccc(F)cc4)cs3)nc3ccccc32)cc1` (stereo unspecified), the Potency is 25.1 µM (active).
As for `Cc1cccc(N(CC(O)Cn2c3ccccc3c3ccccc32)S(=O)(=O)c2ccc(F)cc2)c1` (stereo unspecified), the Potency was 15.8 µM (active).
`CCc1cc(=O)oc2c(C)c(O[C@@H]3O[C@H](CO)[C@@H](O)[C@H](O)[C@H]3O)ccc12`: the Potency result was “inactive”.
The same measure for `O=C(Cc1csc(Nc2nc(S)nc3ccccc23)n1)N1CCN(c2cccc(Cl)c2)CC1`: “inactive”; for `COc1ccc(-c2noc(CSc3nnc(Cc4ccccc4)n3-c3cccc(C)c3)n2)cc1`: 39.8 µM (active).
Turning to `COc1ccc(C(=O)N2CCOC2CNC(=O)C(=O)NCc2ccc3c(c2)OCO3)cc1` (stereo unspecified), the Potency entry is “inactive”.
For the molecule `Cc1ccc(NS(=O)(=O)c2ccc(C(=O)N3CCN(c4ncccn4)CC3)cc2)cc1`, the Potency result is “inactive”.
Consider `CCCCC1CCC(C(=O)OC(C)C(=O)Nc2ccc(NC(C)=O)cc2)CC1` (stereo unspecified), for which the Potency result is “inactive”.
For `CCOC(=O)c1cc(C(=O)c2cc(Cl)ccc2O)coc1=N`, the Potency entry was “inactive”.
Consider `Cc1cc(C)c2c(N)c(C(=O)NN3CC(=O)N(c4cccc(Cl)c4)CC3=O)sc2n1`, for which the Potency result was “inactive”.
For the molecule `CC(C)(C)c1ccc(C(=O)CC(Sc2ccc(Cl)cc2)C(=O)O)cc1` (stereo unspecified), the Potency was 39.8 µM (active).
For `CCC1=Nc2cc(C(=O)N3CCC(C)CC3)ccc2Sc2ccc(C)cc21` the value was 28.2 µM (active); for `O=C(Cc1ccccc1)Nc1nc(-c2ccc(F)c(F)c2)cs1`, “inactive”; for `CCOC(=O)c1nnn(-c2ccc([N+](=O)[O-])cc2)c1C`, “inactive”.
As to `CCOc1ccc(CNCc2c(C(=O)O)n(Cc3ccc(C)cc3)c3cc(C)ccc23)cc1`, the Potency is 25.1 µM (active).
Turning to `CC(C)c1cc(N2CCOCC2)n2ncc(-c3ccccc3)c2n1`, the Potency entry was “inactive”.
Take `O=C1CCC(=O)N1c1nc2n(n1)C(c1ccccc1)C=C(c1ccc(Br)cc1)N2` (stereo unspecified): the Potency entry is “inactive”.
For `CC(=O)Oc1ccc2c(c1)Oc1cc(OC(C)=O)ccc1C21OC(=O)c2ccccc21` the value was “inactive”; for `COc1ccc(/C=C/C(=O)c2ccc3ccccc3c2O)cc1CN1CCOCC1`, “inactive”.
As for `CCCCn1nc(C(=O)Nc2cc(C(F)(F)F)ccc2N2CCOCC2)ccc1=O`, the Potency is 39.8 µM (active).
Turning to `CC1(C)CC(=O)C2=C(C1)N1C(=C(C#N)C2c2ccc(Cl)cc2)N=C(N)c2ccccc21` (stereo unspecified), the Potency was 22.4 µM (active).
The same measure for `COC(CN(C)C(=O)c1cn(C)c2ccc(S(=O)(=O)N(C)C3CCCCC3)cc2c1=O)OC`: “inactive”; for `COc1ccccc1N1C(=O)C2C(C(=O)c3ccccc3)=NN(c3ccccc3OC)C2C1=O` (stereo unspecified): “inactive”.
The same measure for `CC(=O)c1ccc(OCc2cc(C(=O)N3CCC(c4ccncc4)CC3)no2)cc1`: “inactive”.
In the case of `O=C(O)c1cc(Cl)ccc1-c1ccc(/C=C/c2cc(C(F)(F)F)nc(O)n2)o1`, the Potency entry is “inactive”.
With `COc1ccc2cc3cc(C(=O)Nc4ccc5c(c4)OCCO5)oc3nc2c1`, the Potency is 28.2 µM (active).
In the case of `CCOc1ccc2nc(N3CCC(C(=O)N4CCN(c5ncccn5)CC4)CC3)sc2c1`, the Potency entry was “inactive”.
Turning to `COc1cc(C(CCN2CCCC2)c2c(OC)cc(OC)c3c(-c4ccccc4)cc(=O)oc23)cc(OC)c1OC` (stereo unspecified), the Potency is 22.4 µM (active).
For the molecule `CCN1C(=O)CC(C(C)C)N(C2CCCC2)c2nc(Nc3ccc(C(=O)NC4CCN(C)CC4)cc3OC)ncc21` (stereo unspecified), the Potency was 22.4 µM (active).
As for `CC1=C(C(=O)NCCCOC(C)C)C2(CCC(C)CC2)OC1=O` (stereo unspecified), the Potency result was “inactive”.
Consider `Cc1cc(C)c2oc(C(=O)N3CCN(C)CC3)cc(=O)c2c1`, for which the Potency result was “inactive”.
The same measure for `CC(CNC(=O)c1cc(COc2ccc3ncccc3c2)on1)c1ccccc1` (stereo unspecified): 44.7 µM (active).
The same measure for `Cc1ccc(S(=O)(=O)c2ccc([N+](=O)[O-])cn2)cc1`: 39.8 µM (active); for `Oc1nncc2c3ccccc3n(Cc3cccc(Cl)c3)c12`: “inactive”.
On to `Cc1cc(C(=O)CN2C(=O)c3cccc(N)c3C2=O)c(C)n1Cc1cccs1`, for which the Potency entry was “inactive”.
For `COc1ccc(-c2nn(-c3ccccc3)cc2/C=N/N2C(=O)CSC2=S)cc1` the value was 39.8 µM (active); for `CCCCc1c(Cc2ccccc2)ncn1CCc1ccccc1OC`, 15.8 µM (active).
As to `FC(F)(F)c1cc(CCN2CCNC[C@@H]2CC2CCCCC2)cc(C(F)(F)F)c1`, the Potency is 20 µM (active).
The same measure for `COc1cc(C2CC(c3c(C)cc(C)nc3O)=NN2c2ccccc2F)cc(OC)c1OC` (stereo unspecified): “inactive”; for `CC(C)(C)OC(=O)NNc1c2ccccc2nc2ccccc12`: “inactive”; for `CC(C)c1ccc(/C=C(/C#N)c2nnc(NC(=O)c3ccccc3)s2)cc1`: “inactive”.
In the case of `COC(=O)Cc1cnc(NC(=O)CSc2nc(O)cc(C(C)C)n2)s1`, the Potency entry is “inactive”.
Regarding `CC(C)c1ccc2nc3sc(C(=O)N4CCc5ccccc5C4)c(N)c3cc2c1`, the Potency result is “inactive”.
`COc1cccc(-c2cnc3c(NC=O)cc(-c4ccc(N(C)C)cc4)cn23)c1`: the Potency entry is “inactive”.
Take `O=C(CCl)N(c1ccccc1)c1ccccc1`: the Potency was 7.52 µM (active).
The same measure for `Cc1cc(/C=N/NC(=O)Cn2c3ccccc3c(=O)c3ccccc32)c(C)n1-c1ccccc1`: “inactive”.
The same measure for `Cc1cc(=O)oc2cc(NS(=O)(=O)c3ccccc3)ccc12`: “inactive”.
Regarding `CC(C)OCCCn1/c(=N/C(=O)c2cccs2)c(C#N)cc2c(=O)n3ccccc3nc21`, the Potency result was “inactive”.
For `Nc1c(C(=O)Nc2cccc(Cl)c2Cl)sc2nc(-c3cccnc3)ccc12` the value was “inactive”.
For the molecule `COc1ccc(CNC(=O)C/C(C)=N/NC(=O)c2ccc([N+](=O)[O-])cc2Cl)cc1`, the Potency result was “inactive”.
For `CN1CCCN(C(=O)/C=C/c2ccc(Cl)cc2Cl)CC1` the value was “inactive”.
For `CC(C)C[C@H]1COc2cccc(N3CCN(Cc4ccccc4F)CC3)c2S(=O)(=O)N1` the value was 12.6 µM (active); for `CCOCCn1c(CN2CCCC(C)C2)nc2c1c(=O)n(C)c(=O)n2C` (stereo unspecified), “inactive”.
Regarding `CC(C)c1cccc(C(C)C)c1N=C(S)Nc1cccc(Cl)c1`, the Potency result is “inactive”.
For `CC(C)CC(N)c1csc(Nc2cc(Oc3ccccc3)ncn2)n1` (stereo unspecified) the value was 39.8 µM (active); for `COc1ccc2[nH]c(C(=O)N(Cc3ccccn3)Cc3ccccn3)cc2c1`, “inactive”; for `COc1ccc(C2=NS(=O)(=O)N(C)C(C(=O)NC3CCCC3)=C2)cc1`, “inactive”.
As for `CC(C)[C@H](NS(=O)(=O)c1ccccc1F)C(=O)NC1CCCCC1`, the Potency entry was “inactive”.
For `Cc1ccc(-c2cc(C(=O)NCC3(N(C)C)CCCCC3)c3ccccc3n2)o1` the value was “inactive”.
For `CCOC(=O)N1CCN(CC(O)COc2cc(C)cc(C)c2)CC1` (stereo unspecified) the value was “inactive”; for `Nc1ccc2c(c1)Oc1ccccc1C=C2`, “inactive”; for `Cc1ccc(-c2ccc(S(=O)(=O)N3CC(C)OC(C)C3)cc2)cc1` (stereo unspecified), “inactive”.
For `CCOC(=O)c1c(N)n(CCOC(=O)c2cccs2)c2nc3ccccc3nc12` the value was “inactive”; for `CCn1c(/C=C/c2c[nH]c3ccccc23)nc2ccccc2c1=O`, “inactive”.
On to `Cc1cc(C)c(CN2CCN(CCCn3cnc(C(=O)Nc4ccc(C)c(C)c4)n3)CC2)c(C)c1`, for which the Potency was 35.5 µM (active).
